The results in this text go back to PubChem BioAssay (Tox21).

Molecules are shown by their SMILES. Inconclusive results are not listed. Entries that show only a call come without a potency. Calls of active or inactive are those of the source. Calls come from the whole dose curve; as a rule, active = well fitted cell-killing curve with a large enough effect in the repeat runs; inconclusive = weak or mixed curves, or effect the other way; inactive = flat fitted curve, though single readings scatter.

The test in a line: qHTS assay to identify small molecule antagonists of the retinoid acid receptor (RAR) signaling pathway - cell viability counter screen (AID 1159551). Note: nearly all actives have a fitted effect of over 35% in size. The following applies: C3RL4 cells viability, ATP luminescence (CellTiter-Glo), 6 h; series mostly up to 92.4 µM; activity change, negative = cytotoxicity: at the top concentration. The text has this:
U.S. Tox21 Program National Center for Advancing Translational Sciences [NCATS] NIH Chemical Genomics Center [NCGC] U.S. Environmental Protection Agency [EPA] National Institutes of Environmental Health Sciences [NIEHS] National Toxicology Program [NTP] U.S. Food and Drug Administration [FDA] Tox21 Assay Overview: All-trans Retinoic acid (atRA) is the potent natural metabolite of retinol and plays an important role in normal embryonic development and maintenance of cellular phenotype in adult animals. atRA is the activating ligand for the retinoic acid receptors (RARs) which form heterodimers with retinoid X receptors (RXRs) on the retinoic acid response element (RARE). Through activation of the RAR/RXRs nuclear receptors, atRA regulates the transcription of a large number of protein-coding genes and regulatory RNAs. Intracellular levels of atRA are controlled by the retinol signaling pathway (RSP) that regulates the biosynthesis and catabolism of atRA to maintain physiological levels. Chemicals that interfere with the RSP can cause abnormal intracellular levels of atRA and therefore are potential developmental toxicants. To assess compounds for the potential adverse effect on embryonic development through interfering with retinol signaling, a cell-based RARE luciferase reporter gene assay was used. C3RL4 cell line (OARSA/CFSAN/FDA, Laurel, MD) was used to screen Tox21 10K compound library for identifying inhibitors of the RSP. Also cytotoxicity was assessed by determining the viability of cells based on the quantitation of ATP.
Tox21 Assay Protocol Summary: C3RL4 cells were seeded at 1,000/well in 4 uL of assay medium into white solid 1,536-well tissue culture plates (Greiner Bio-One North America Inc. Monroe, NC) using a Multidrop Combi (Thermo Scientific, Waltham, MA) dispenser. After incubation at 37 C and 5% CO2 for an overnight, 23 nL of compounds dissolved in DMSO, positive control or DMSO only were transferred by a Pintool station (Kalypsys, San Diego, CA). One ul of 1 uM (final concentration) of Retinol was added right after the compound addition by using a Flying Reagent Dispenser (FRD) (Aurora Discovery, San Diego, CA). After 6 hr incubation at 37 C and 5% CO2, 5 uL of CellTiter-Glo reagent (Promega Corporation, Madison, WI) was added to each assay plate using an FRD. Luminescence was quantified on a ViewLux plate reader (PerkinElmer, Waltham, MA) after 30 min incubation at room temperature.
Regarding `Cc1cc(C)cc(O)c1`, the Potency result was “inactive”.

Consider `CC(=O)c1nccs1`, for which the Potency result is “inactive”.

On to `O=[N+]([O-])c1ccccc1C(F)(F)F`, for which the Potency entry was “inactive”.

Consider `CC(=O)OCc1ccc2c(c1)OCO2`, for which the Potency entry was “inactive”.

Regarding `NC1CCCCC1N` (stereo not given), the Potency result was “inactive”.

As for `C=C(CC(=O)O)C(=O)O`, the Potency result was “inactive”.

Turning to `Cc1ccc(C(C)C)cc1`, the Potency result was “inactive”.

For the compound `NCCNCCNCCN`, the Potency entry is “inactive”.

On to `O=C1CCCCCCCCCCC1`, for which the Potency result is “inactive”.

Turning to `CCCCC(CC)COC(=O)c1ccc(C(=O)OCC(CC)CCCC)cc1` (stereo not given), the Potency entry is “inactive”.

`O=C(NCC1CCCCN1)c1cc(OCC(F)(F)F)ccc1OCC(F)(F)F` (stereo not given): the Potency entry was “inactive”.

With `COc1cc(NC(=O)CC(C)=O)c(OC)cc1Cl`, the Potency entry is “inactive”.

With `CC(=O)Nc1ccc(CC(=O)O)cc1`, the Potency entry was “inactive”.

`CC(O)CNCC(C)O` (stereo not given): the Potency result was “inactive”.

On to `COC(=O)OC`, for which the Potency result was “inactive”.

As to `OCc1ccc(Cl)cc1Cl`, the Potency entry was “inactive”.

`Cc1ccc(C)c(S(=O)(=O)O)c1`: the Potency result was “inactive”.

`O=C(c1ccccc1)c1ccc(O)c(O)c1O`: the Potency result is “inactive”.

Regarding `COc1ccc([C@@H]2CC(=O)c3c(O)cc(O[C@@H]4O[C@H](CO[C@@H]5O[C@@H](C)[C@H](O)[C@@H](O)[C@H]5O)[C@@H](O)[C@H](O)[C@H]4O)cc3O2)cc1OC`, the Potency result is “inactive”.

As to `N#CCC(=O)O`, the Potency result is “inactive”.

Consider `O=[N+]([O-])c1cc(C(F)(F)F)ccc1Cl`, for which the Potency result was “inactive”.

In the case of `CC(=O)OC(C)(C)C1CC=C(C)CC1` (stereo not given), the Potency result was “inactive”.

For `CN=C(NC#N)NCCSCc1nc[nH]c1C`, the Potency result is “inactive”.

With `COc1ccc(N)c(OC)c1`, the Potency result was “inactive”.

Regarding `CC1=CC(=O)CC(C)(C)C1`, the “activity change, negative = cytotoxicity” value is -1.84% (inactive).

Consider `Clc1cccc(Cl)c1NC1=NCCN1`, for which the Potency result was “inactive”.

Regarding `CC(=O)CC(=O)N(C)C`, the Potency result was “inactive”.

On to `CC1(C)C(=O)N(Cl)C(=O)N1Cl`, for which the Potency entry was “inactive”.

For the compound `NC(N)=S`, the Potency entry is “inactive”.

Regarding `CC[N+](CC)(CC(=O)Nc1c(C)cccc1C)Cc1ccccc1`, the Potency entry was “inactive”.

For the compound `Cc1cc(CC(=O)O)n(C)c1C(=O)c1ccc(Cl)cc1`, the Potency entry is “inactive”.

As for `CO[Si](CCCNCCN)(OC)OC`, the Potency entry is “inactive”.

Take `C=C(C)CC(C)(C)C`: the Potency entry was “inactive”.

With `CCCCCCCCCCCC(=O)N(C)CC(=O)O`, the Potency entry was “inactive”.

Turning to `O=c1c(O)c(-c2ccc(O)c(O)c2)oc2cc(O)cc(O)c12`, the “activity change, negative = cytotoxicity” value is 7.86% [at 42.5 µM] (inactive).

Turning to `CC(C)(CO)CO`, the Potency entry is “inactive”.

Take `Cc1ccc(Cl)cc1`: the Potency entry is “inactive”.

Turning to `O=C(Cl)c1ccc(C(=O)Cl)cc1`, the Potency entry is “inactive”.

For the compound `CCCCCCCC(=O)O`, the Potency result was “inactive”.

Turning to `CCN(CC)CCNC(=O)c1ccc(N)cc1`, the Potency entry is “inactive”.
